The text below walks through data of PubChem BioAssay (Tox21).

A number with no mark means an inactive call. Results filed as inconclusive are left out. The source made the active and inactive calls. Unless noted, the call rests on the fitted dose curve; in most records, active means well fitted curve in the direction sought with a large enough effect in the repeat runs; inconclusive means weak or mixed curves; inactive means no such curve, though single readings can be large; an effect the other way counts as inactive or inconclusive.

Assay [1] addresses Luciferin 4-monooxygenase (Photinus pyralis) (UniProt P08659). Put plainly: qHTS assay to identify small molecule inhibitors of firefly luciferase (AID 1224835). Further: nearly all actives have a fitted effect of over 25% in size. Further: potency means the concentration at half of the fitted maximal effect. Put shortly:
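Quantitative HTS format; KM concentrations of both substrates. Purified P. pyralis FLuc activity quantified from luminescence images.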

A short description of assay [2]: qHTS assay to identify small molecule agonists of the constitutive androstane receptor (CAR) signaling pathway - cell viability counter screen (AID 1224836). Further: nearly all actives have a fitted effect of over 45% in size. Put shortly: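 Fluorescence from CellTiter-Fluor indicates live cells after 23 h exposure. The human hepatoma line expresses hCAR and a CYP2B6-2.2kb reporter. Incubation medium contains 0.75 uM PK11195 (final).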

Assay [3] addresses Nuclear receptor subfamily 1 group I member 3 (Homo sapiens) (UniProt Q14994). In words: qHTS assay to identify small molecule agonists of the constitutive androstane receptor (CAR) signaling pathway (AID 1224839). Further: nearly all actives have a fitted effect of over 15% in size. Further: potency means the concentration at half of the fitted maximal effect.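 On activation: HepG2 cells stably carrying human CAR and a CYP2B6 luciferase reporter.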 A digest of the protocol:
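Stable hCAR/CYP2B6-2.2kb HepG2 line in DMEM with 10% FBS; compounds (15 concentrations) and 0.75 uM PK11195 final, 24 h at 37 C/5% CO2, then ONE-Glo luminescence after 30 min.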

A short description of assay [4]: qHTS assay to identify small molecule antagonists of the estrogen related receptor signaling pathway with the pleiotropic PPARgamma coactivator (PGC) from Tox21 10K library - cell viability counter screen (AID 1224840; active means well fitted cell-killing curve with a large enough effect in the repeat runs, not every such curve was filed as active; further: nearly all actives have a fitted effect of over 40% in size). Put shortly:
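Compounds in DMSO, alongside positive and negative controls, were pinned onto PGC/ERR cells (2,000 per well). Exposure lasted 17.5 hours at 37 C, followed by a 30-minute CellTiter-Fluor incubation and fluorescence reading.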
(In general: Quantitative high-throughput screening tests each substance at several concentrations.)

Assay [5] can be described thus: qHTS assay to identify small molecule agonists of the estrogen related receptor signaling pathway with the pleiotropic PPARgamma coactivator (PGC) from Tox21 10K library (AID 1224842). Further: nearly all actives have a fitted effect of over 15% in size. Put shortly:
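PGC/ERR reporter cells (NTP line) were seeded 2,000 per well, rested 6 h at 37 C/5% CO2, then pin-dosed with compounds in DMSO for 18 h at 37 C; luciferase read by One-Glo luminescence after 30 min at room temperature.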

Assay [6] is described as follows: qHTS assay to identify small molecule agonists of the hypoxia (HIF-1) signaling pathway - cell viability counter screen (AID 1224844; calls by dose curve; further: nearly all actives have a fitted effect of over 50% in size). A digest of the protocol: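 Luminescent ATP content (CellTiter-Glo, 30 min, room temperature) served as the viability measure in HRE-bla ME-180 cells exposed to compounds for 17 hrs in low-serum medium (0.5% dialyzed FBS).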
Assay [7] in a line: qHTS assay to identify small molecule agonists of H2AX (AID 1224845; active means well fitted activation curve with a large enough effect in the signal ratio in the repeat runs, not every such curve was filed as active; the % refers to the signal ratio). A digest of the protocol: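 Wild-type CHO-K1 cells plated overnight, then exposed 3 hr at 37C to compounds at 15 concentrations (0.76% DMSO). Lysed, then HTRF anti-pH2AX(S139)-cryptate/anti-H2AX-d2 detection after 24 hr at room temperature; emissions 665 and 620 nm.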
Assay [8] can be described thus: qHTS assay to identify small molecule agonists of the hypoxia (HIF-1) signaling pathway (AID 1224846; active means well fitted activation curve with a large enough effect in the signal ratio in the repeat runs, not every such curve was filed as active; the % refers to the signal ratio). A digest of the protocol:
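Measured by blue/green FRET after loading CCF4-AM: beta-lactamase expressed from a hypoxia response element in ME-180 cells. Test agents were delivered in DMSO and left 17 hrs; cells had been plated 5 hrs earlier in low-serum (0.5% dialyzed FBS) medium.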

A short description of assay [9]: qHTS assay to identify small molecule agonists of H2AX - cell viability counter screen (AID 1224847; calls by dose curve; further: top concentration of the series differs between compounds; nearly all actives have a fitted effect of over 30% in size). A digest of the protocol: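 Viability of CHO-K1 (wild type) cells after 3 hr compound exposure was measured by CellTiter-Glo luminescence.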
The nature of assay [10]: qHTS assay to identify small molecule antagonists of the estrogen related receptor (ERR) signaling pathway from Tox21 library (AID 1224848). Further: nearly all actives have a fitted effect of over 50% in size. A digest of the protocol: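 Cells: ERR line, 2,000/well; 6 h preincubation 37 C/5% CO2. Cpd in DMSO via pin tool; 18 h, 37 C. ONE-Glo, 30 min RT, luminescence.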
Assay [11] can be described thus: qHTS assay to identify small molecule agonists of the estrogen related receptor (ERR) signaling pathway from Tox21 library (AID 1224849; calls by dose curve; further: nearly all actives have a fitted effect of over 15% in size). The following applies: ERR reporter cell line, ONE-Glo luciferase, 18 h; at 92.4 µM (top of the series) unless noted. A digest of the protocol:
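We plated ERR reporter cells, waited 6 h, added compounds in DMSO by pin tool and incubated them 18 h at 37 C. ONE-Glo was then added and luminescence read after 30 min.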

The nature of assay [12]: qHTS RealTime-Glo MT Cell Viability Assay in HEK293 cells - 32 hour (AID 1224868). Further: nearly all actives have a fitted effect of over 50% in size. Further: potency means the concentration at half of the fitted maximal effect. On activity change, negative = cytotoxic: top concentration of the series differs between compounds. A digest of the protocol:
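Reads taken at 0, 8, 16, 24, 32 and 40 h from the same wells. HEK293 cells (600/well) carried RealTime-Glo reagents from seeding, with compound added after a 5 h settle at 37 C.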

The nature of assay [13]: A CellTox Green Cytotoxicity Assay to monitor cytotoxicity in HEK293 cells - 0 hour (AID 1224869). Further: nearly all actives have a fitted effect of over 50% in size. A digest of the protocol:
(§1)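 Each value comes from one timepoint of a single continuous run in which HEK293 cells with CellTox Green were exposed to compound for up to 40 h at 37 C, dye fluorescence rising with cell death.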

The nature of assay [14]: A CellTox Green Cytotoxicity Assay to monitor cytotoxicity in HEK293 cells - 40 hour (AID 1224871). Further: nearly all actives have a fitted effect of over 45% in size. A digest of the protocol: as §1
Assay [15] is described as follows: qHTS RealTime-Glo MT Cell Viability Assay in HepG2 cells - 24 hour (AID 1224867). Further: nearly all actives have a fitted effect of over 50% in size. A digest of the protocol: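 HepG2 suspension premixed with RealTime-Glo reagents is plated at 600 cells per well and left 5 h at 37 C/5% CO2. Compounds in DMSO then go in, and bioluminescence reflecting viable cell number is recorded over 40 h.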
The target of assay [16] is Thyrotropin receptor (Homo sapiens) (UniProt P16473). Put plainly: qHTS assay to identify small molecule agonists of the thyroid stimulating hormone receptor (TSHR) signaling pathway (AID 1224843; calls by dose curve; further: nearly all actives have a fitted effect of over 45% in size). A digest of the protocol:
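TSHR-expressing HEK293 cells (800 per well) were exposed to compounds for 30 min at room temperature. cAMP was then detected by HTRF competition with cAMP-d2 and anti-cAMP cryptate, read after 1 h at room temperature. Fifteen concentrations, triplicate.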

Assay [17] deals with Nuclear receptor subfamily 1 group I member 3 (Homo sapiens) (UniProt Q14994). In words: qHTS assay to identify small molecule antagonists of the constitutive androstane receptor (CAR) signaling pathway (AID 1224838).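 Further: HepG2 cells stably expressing hCAR with CYP2B6 luciferase reporter stimulated by CITCO; nearly all actives have a fitted effect of over 40% in size.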 Put shortly:
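Quantitative HTS in double-stable HepG2-CYP2B6-hCAR cells. After 4 h plating, cells get compound (15 concentrations) and CITCO at 50 nM final, incubate 24 h at 37 C, then ONE-Glo luminescence is read.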

A short description of assay [18]: qHTS RealTime-Glo MT Cell Viability Assay in HepG2 cells - 40 hour (AID 1224870). Further: nearly all actives have a fitted effect of over 50% in size. Put shortly:
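HepG2 cells mixed with RealTime-Glo MT reagents (NanoLuc plus cell-permeant prosubstrate) were seeded at 600 cells/well, incubated 5 h at 37 C/5% CO2, then pinned with compounds in DMSO; nonlytic luminescence tracked viability during 40 h treatment.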

A short description of assay [19]: qHTS assay to identify small molecule antagonists of the estrogen related receptor signaling pathway with the pleiotropic PPARgamma coactivator (PGC) from Tox21 10K library (AID 1224841; call rule not given here). Put shortly: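 Compound exposure ran 18 hours at 37 C in PGC/ERR cells (2,000/well) that had first rested 6 hours in a 37 C/5% CO2 incubator. Luciferase activity was then detected with One-Glo after a 30-minute room-temperature step.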

Assay [20] in a line: qHTS assay to identify small molecule antagonists of the constitutive androstane receptor (CAR) signaling pathway - cell viability counter screen (AID 1224837). Further: nearly all actives have a fitted effect of over 45% in size. Put shortly: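 Fluorescence from CellTiter-Fluor served as the viability signal. Human hepatoma HepG2 cells stably bearing hCAR and CYP2B6-2.2kb received compound plus CITCO (50 nM final) for 23 hr.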
On the % scale 0 is the no-effect control and ±100 the full control effect.

Nuclear receptor subfamily 1 group I member 3 (Homo sapiens), sequence (Q14994 whole entry, looked up): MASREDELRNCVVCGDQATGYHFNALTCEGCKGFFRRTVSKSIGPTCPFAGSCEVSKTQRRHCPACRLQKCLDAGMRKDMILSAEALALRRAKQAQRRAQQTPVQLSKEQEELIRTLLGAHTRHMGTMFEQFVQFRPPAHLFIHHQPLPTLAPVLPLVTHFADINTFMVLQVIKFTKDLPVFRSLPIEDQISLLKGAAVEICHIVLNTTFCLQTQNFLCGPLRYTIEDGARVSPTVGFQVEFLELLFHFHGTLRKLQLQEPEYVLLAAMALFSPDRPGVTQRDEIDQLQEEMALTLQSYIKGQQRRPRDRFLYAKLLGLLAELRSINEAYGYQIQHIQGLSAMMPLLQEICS
Luciferin 4-monooxygenase (Photinus pyralis), sequence (P08659 whole entry, looked up): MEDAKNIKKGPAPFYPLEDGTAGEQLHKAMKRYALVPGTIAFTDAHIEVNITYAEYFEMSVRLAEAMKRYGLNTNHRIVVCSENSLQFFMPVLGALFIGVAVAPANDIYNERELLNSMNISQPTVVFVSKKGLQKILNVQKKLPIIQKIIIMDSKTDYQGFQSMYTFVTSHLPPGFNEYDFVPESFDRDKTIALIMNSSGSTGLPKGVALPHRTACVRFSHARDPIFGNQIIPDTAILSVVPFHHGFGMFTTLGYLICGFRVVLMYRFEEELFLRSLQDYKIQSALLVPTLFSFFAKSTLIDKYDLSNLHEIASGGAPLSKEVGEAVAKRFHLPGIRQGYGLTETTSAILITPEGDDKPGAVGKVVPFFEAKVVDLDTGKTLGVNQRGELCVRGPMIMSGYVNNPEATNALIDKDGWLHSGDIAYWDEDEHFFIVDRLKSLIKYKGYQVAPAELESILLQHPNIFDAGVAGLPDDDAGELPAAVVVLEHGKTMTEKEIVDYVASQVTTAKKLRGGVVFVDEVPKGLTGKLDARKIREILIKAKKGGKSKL
Thyrotropin receptor (Homo sapiens), sequence (P16473 whole entry, looked up): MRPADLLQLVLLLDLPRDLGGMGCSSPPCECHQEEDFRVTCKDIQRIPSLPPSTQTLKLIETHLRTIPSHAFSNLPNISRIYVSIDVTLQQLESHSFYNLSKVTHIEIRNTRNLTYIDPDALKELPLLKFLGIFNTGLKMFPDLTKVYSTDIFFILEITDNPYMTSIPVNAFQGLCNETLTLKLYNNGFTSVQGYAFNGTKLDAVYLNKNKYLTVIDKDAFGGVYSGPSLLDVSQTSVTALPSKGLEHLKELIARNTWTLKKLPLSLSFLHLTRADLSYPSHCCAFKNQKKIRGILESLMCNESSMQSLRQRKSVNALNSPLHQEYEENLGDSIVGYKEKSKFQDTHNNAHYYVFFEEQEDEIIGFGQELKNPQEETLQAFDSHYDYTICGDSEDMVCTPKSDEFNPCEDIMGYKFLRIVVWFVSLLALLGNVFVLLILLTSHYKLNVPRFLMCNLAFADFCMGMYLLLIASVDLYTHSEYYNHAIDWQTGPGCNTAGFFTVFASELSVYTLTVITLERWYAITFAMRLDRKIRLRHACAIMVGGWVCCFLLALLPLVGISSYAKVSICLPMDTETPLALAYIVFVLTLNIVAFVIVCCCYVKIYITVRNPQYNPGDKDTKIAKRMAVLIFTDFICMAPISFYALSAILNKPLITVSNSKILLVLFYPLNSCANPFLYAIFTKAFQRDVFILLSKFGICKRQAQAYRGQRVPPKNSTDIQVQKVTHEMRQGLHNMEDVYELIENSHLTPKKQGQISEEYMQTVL

On to `Cc1cc(Cl)c(C)cc1Cl`, for which the Potency entry in [1], in assay [2], in [3], in assay [9], in [10] and in assay [12] was “inactive” each time. Also, the Potency entry in assay [14] is “inactive”. For the same molecule, the molecule was classed as inactive in assay [4], in [5], in assay [6], in assay [7], in assay [8] and in [13]. Besides, the activity change, positive = activation in [11] is -5.35%.
Regarding `CCCN1C[C@H](CSC)C[C@@H]2c3cccc4[nH]cc(c34)C[C@H]21`, the Potency entry in [1], in assay [2], in [9], in [12] and in assay [14] was “inactive” throughout. Further, the result in assay [4], in assay [6], in assay [15] and in [13] was inactive.
On to `O=C(O)Cc1ccc(Cl)cc1Cl`, for which the Potency entry in [1], in [2], in assay [16], in assay [9], in assay [12] and in assay [14] was “inactive” throughout. The outcome in assay [4], in [6], in assay [7], in assay [8], in assay [15] and in assay [13] was inactive.
As to `CC(=O)c1ccc2c(c1)Cc1ccccc1-2`, the Potency was 25.2 µM (active) in assay [1] and 54.5 µM (active) in [3]. The Potency entry in assay [2], in assay [12] and in [14] was “inactive” throughout. Further, the outcome in assay [17], in assay [4], in assay [6], in assay [7], in [8] and in assay [15] was inactive. Moreover, the result in assay [13] and in assay [18] was inactive.
With `CCC(C)NC(N)=O` (centres undefined), the Potency result in assay [1], in assay [2], in assay [3], in assay [16], in [12] and in assay [14] was “inactive” each time. In addition, the molecule was classed as inactive in assay [17], in [4], in assay [6], in [7], in assay [8] and in assay [15]. The call in assay [13] and in assay [18] was inactive.
Consider `NS(=O)(=O)c1cc2c(cc1Cl)CN(C1CCCCC1)C2=O`, for which the Potency entry in [1], in [2], in assay [3], in [16], in assay [9] and in assay [14] was “inactive” each time. In addition, the outcome in assay [4], in [6], in assay [7], in assay [8], in [15] and in [13] was inactive. Moreover, the Potency in [12] is 9.52 µM (active).
In the case of `COc1ccc(C2CNC(=O)C2)cc1OC1CCCC1` (centres undefined), the Potency result in [1], in assay [2], in assay [19], in assay [9], in assay [10] and in [12] was “inactive” each time. In addition, the Potency result in [14] is “inactive”. The outcome in assay [4], in assay [5], in assay [6], in assay [7], in assay [15] and in [13] was inactive. The outcome in assay [18] was inactive. For the same molecule, the activity change, positive = activation in assay [11] is -4.57% [at 42.5 µM].
In the case of `N[C@@H](CCC(=O)N[C@@H](CS)C(=O)NCC(=O)O)C(=O)O`, the viability change, negative = cytotoxic in [2] was 2.39% [at 19 µM]; in [4] it was 15.7% [at 19 µM]. Besides, the activity change, negative = cytotoxicity was 7.5% [at 19 µM] in assay [20], 2.76% [at 15.8 µM] in assay [6], 0.69% [at 31.6 µM] in [9] and 0.707% [at 15.8 µM] in assay [15]. Further, the activation (H2AX phosphorylation) in [7] is -1.53% [at 31.6 µM]. In assay [8], the activation was -0.104% [at 15.8 µM]. In addition, the activity change, negative = cytotoxic in assay [12] was 7.09% [at 15.8 µM]; in assay [18] it was -0.349% [at 15.8 µM]. The cytotoxicity in assay [13] was 0.542% [at 15.8 µM]. Further, in [14], the cytotoxicity increase was 2.27% [at 15.8 µM].
`CC(S)C(=O)NCC(=O)O` (centres undefined): the Potency result in assay [2], in [20], in assay [3], in [16], in assay [9] and in assay [12] was “inactive” throughout. Also, the result in assay [17], in assay [4], in assay [6], in [7], in assay [8] and in assay [15] was inactive. Also, the result in assay [18] was inactive.
In the case of `Cc1cc(NC(=O)C2=C(O)c3ccccc3S(=O)(=O)N2C)no1`, the Potency result in assay [2], in assay [20], in [16], in assay [12] and in assay [14] was “inactive” throughout. Also, the outcome in assay [4], in assay [6], in assay [15] and in assay [18] was inactive.
